Experiment [1] addresses Glutaminase kidney isoform, mitochondrial (Homo sapiens) (UniProt O94925). In words: qHTS for Inhibitors of Glutaminase (GLS): LOPAC Validation (AID 624146).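 Further: glutamate product detected by oxidase and peroxidase coupled Amplex red fluorescence gain; on the % scale 0 is the no-effect control and ±100 the full control effect; nearly all actives have a fitted effect of over 60% in size.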 In a few lines:
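Glutamate formation by hKGA was monitored fluorometrically using coupled glutamate oxidase, HRP and Amplex Red. Substrate was added as 1 mM L-glutamine solution; incubation was 30 min at RT after an initial read.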

Experiment [2] in a line: qHTS of Trypanosoma Brucei Inhibitors: LOPAC Validation (AID 624147). Further: 0% is about no effect. The method, boiled down: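 TbPYK + substrate in 50 mM TEA pH 7.2, 100 mM KCl, 10 mM MgCl2, 0.05% BSA, 0.01% Tween-20; cpd pinned; ADP 130 uM final; 45 min RT; Kinase-Glo Plus 10 min; luminescence endpoint.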
For experiment [3], the target named is Glucagon-like peptide 1 receptor (Homo sapiens) (UniProt P43220). As to the kind of experiment: qHTS of GLP-1 Receptor Agonists: LOPAC Validation (AID 624148).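 Further: 0% is about no effect; higher luminescence signal means agonism.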 In a few lines:
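HEK293 cells stably co-expressing GLP-1R and a cAMP-responsive luciferase reporter, plated 12 hours before compound, then incubated 4-6 hr at 37 deg C. Luminescence read 12 min after detection reagent.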
A general note: Quantitative high-throughput screening tests each substance at several concentrations.

The nature of experiment [4]: qHTS of Nrf2 Activators: LOPAC Validation (AID 624149). Further: 0% is about no effect. In a few lines: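 AREc32_Fluc cells, 1000/well in OPTI-MEM with 5% FBS, grown overnight, then exposed to compounds for 24 hr at 37 deg C, 5% CO2. ARE-driven firefly luciferase read by Steady-Glo luminescence after 30 min at RT.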
Experiment [5] can be described thus: HTS Assay for Allosteric Antagonists of the Human D2 Dopamine Receptor: Hit Validation in HTRF (AID 624455).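 Further: stable D1 dopamine receptor cell line scored for blocking the D1 response; on the % scale 0 is the no-effect control and ±100 the full control effect.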 In a few lines: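 Hit validation in cells stably expressing the D1 dopamine receptor, run in HTRF format. Compounds were tested for their ability to inhibit the D1-mediated response.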
On the technique in general: In TR-FRET formats the signal depends on donor and acceptor labels being close together.

The nature of experiment [6]: Cytotoxicity counterscreen for NFkB agonists and antagonists (AID 624476). Further: potency means the concentration at half of the fitted maximal effect.
A short description of experiment [7]: qHTS Assay for Identification of Small Molecule Agonists for NFkB Signaling Pathway. (AID 624478). Further: 0% is about no effect. In a few lines: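 NFkB-bla ME-180 cells carry a beta-lactamase reporter. They received compound plus TNF alpha at 10 pM final (its EC50) for 5 h at 37 C. Reporter activity was read as 460/530 nm emission ratio after 2 h LiveBLAzer substrate loading.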
Experiment [8] can be described thus: qHTS Assay for Identification of Small Molecule Antagonists for NFkB Signaling Pathway. (AID 624479; calls by dose curve;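 further: pathway stimulated with TNF alpha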; further: potency means the concentration at half of the fitted maximal effect).
Experiment [9] is described as follows: Cell Proliferation Assay against the TMD8 Cell Line (AID 651645).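 Further: cells exposed to compound for 48 h before reading.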 Conditions: TMD8 DLBCL cell line proliferation/viability; at 46.1 µM (top of the series). The method, boiled down: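 Seed log-phase TMD8 cells in RPMI containing 5% FBS, add compounds at once, incubate 48 hours at 37C. Equilibrate to room temperature, add CellTiter-Glo, read luminescence after 15 minutes and express relative to DMSO and bortezomib controls.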

The nature of experiment [10]: Cell Proliferation Assay against the HBL1 Cell Line (AID 651646).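 Further: cells exposed to compound for 48 h before reading.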 Conditions: HBL1 DLBCL cells; at 46.1 µM (top of the series). The method, boiled down: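 HBL1 ABC DLBCL cells, 500/well in RPMI with 5% FBS, treated for 48 h at 37C. Viability read by CellTiter-Glo luminescence, normalized to DMSO as 100% and 9.2 uM bortezomib as 0%.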
The nature of experiment [11]: Cell Proliferation Assay against the TMD8 Cell Line (Caspase readout at 16 hrs) (AID 651712). Further: potency means the concentration at half of the fitted maximal effect. The method, boiled down: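 TMD8 cells in RPMI with 5% FBS were treated with compound for 16 h at 37 C, then caspase 3/7 activation was read by Caspase-Glo luminescence. Percent activity was scaled to DMSO (0%) and 9.2 uM bortezomib final (100%).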

SMILES strings stand for the structures. Records with an inconclusive call do not appear. Activity calls are given as the source filed them. Unless noted, the call rests on the fitted dose curve; in most records, active means well fitted curve in the direction sought with a large enough effect; inconclusive means small, poorly fitted or top-dose-only effect, or another doubt; inactive means no such curve, though single readings can be large; an effect the other way counts as inactive or inconclusive.

Glutaminase kidney isoform, mitochondrial (Homo sapiens), sequence (O94925 whole entry, looked up, canonical isoform): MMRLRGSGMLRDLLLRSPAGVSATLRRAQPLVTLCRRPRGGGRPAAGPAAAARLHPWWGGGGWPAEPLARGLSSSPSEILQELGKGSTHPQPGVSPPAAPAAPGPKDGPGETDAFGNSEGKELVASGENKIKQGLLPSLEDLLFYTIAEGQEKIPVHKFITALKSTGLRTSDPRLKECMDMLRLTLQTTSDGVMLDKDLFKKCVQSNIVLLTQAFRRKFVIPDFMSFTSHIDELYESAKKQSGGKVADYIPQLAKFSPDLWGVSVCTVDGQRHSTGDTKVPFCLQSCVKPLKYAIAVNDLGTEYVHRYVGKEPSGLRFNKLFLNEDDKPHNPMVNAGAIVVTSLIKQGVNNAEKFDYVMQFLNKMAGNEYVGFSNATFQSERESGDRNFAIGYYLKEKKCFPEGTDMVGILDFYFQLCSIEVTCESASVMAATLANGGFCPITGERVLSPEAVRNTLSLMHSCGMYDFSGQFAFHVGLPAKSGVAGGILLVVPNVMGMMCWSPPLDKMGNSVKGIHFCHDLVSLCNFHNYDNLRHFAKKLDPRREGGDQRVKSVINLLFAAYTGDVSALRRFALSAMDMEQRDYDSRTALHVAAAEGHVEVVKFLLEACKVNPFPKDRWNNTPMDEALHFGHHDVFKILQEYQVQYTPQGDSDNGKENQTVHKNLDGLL
Glucagon-like peptide 1 receptor (Homo sapiens), sequence (P43220 whole entry, looked up): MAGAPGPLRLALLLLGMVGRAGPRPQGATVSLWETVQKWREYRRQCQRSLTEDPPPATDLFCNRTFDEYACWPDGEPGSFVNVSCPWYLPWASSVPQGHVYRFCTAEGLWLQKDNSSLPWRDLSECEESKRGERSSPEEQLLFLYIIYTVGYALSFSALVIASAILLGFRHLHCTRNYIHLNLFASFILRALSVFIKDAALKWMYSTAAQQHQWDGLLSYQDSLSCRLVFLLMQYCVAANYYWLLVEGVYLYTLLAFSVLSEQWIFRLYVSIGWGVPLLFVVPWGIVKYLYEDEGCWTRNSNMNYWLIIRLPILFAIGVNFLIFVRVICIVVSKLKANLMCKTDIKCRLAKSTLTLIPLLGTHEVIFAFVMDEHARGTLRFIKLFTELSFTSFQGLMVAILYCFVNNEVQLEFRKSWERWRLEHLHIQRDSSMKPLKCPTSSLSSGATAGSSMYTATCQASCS

In the case of `C[C@H]1O[C@@H](n2cc(F)c(=O)[nH]c2=O)[C@H](O)[C@H]1O`, the compound was called inactive in [1], in experiment [2], in experiment [3], in experiment [4] and in experiment [5].

On to `C=CCc1cccc(C=NNC(=O)CN2CCN(Cc3ccccc3)CC2)c1O`, for which the outcome in [1], in experiment [2], in experiment [3], in experiment [4] and in experiment [5] was inactive.

For `CCCCOCCOc1nc(-c2ccc(C(=O)O)c(F)c2)sc1C`, the Potency result in experiment [6], in experiment [8] and in experiment [11] was “inactive” each time. Besides, the call in experiment [7] was inactive. Also, the viability (% of control) in [9] came to 98.4%. Moreover, in experiment [10], the viability, percent of control was 84.4%.

Consider `CC(O)=C(C#N)C(=O)Nc1ccc(C(F)(F)F)cc1`, for which the outcome in experiment [7] was inactive. In addition, in [8], the Potency is 1.88 µM (active). The viability (% of control) in experiment [9] is 43.6%. Also, the viability, percent of control in experiment [10] was determined as 56.6%. Moreover, the Potency result in experiment [11] is “inactive”.

Turning to `CC(C)(C)c1[nH]cnc1C=c1[nH]c(=O)c(=Cc2ccccc2)[nH]c1=O`, the outcome in experiment [7] was inactive. Further, the viability (% of control) in experiment [9] amounted to 1.63%. The viability, percent of control in experiment [10] worked out at 7.81%.

`CCCCc1ccc(NS(=O)(=O)c2ccc(C)c(C(=O)N3CCN(c4cccc(C)c4C)CC3)c2)cc1`: the results for the Potency in experiment [6], in [8] and in experiment [11] were 20.9 µM (active), 16.8 µM (active) and 20.9 µM (active), respectively. Besides, in experiment [9], the viability (% of control) worked out at 9.89%. For the same compound, the viability, percent of control in experiment [10] turned out to be 6.19%.

Regarding `CCC=CC[C@H]1C(=O)CC[C@@H]1CC(=O)OC`, the Potency result in experiment [6], in [8] and in experiment [11] was “inactive” in each case. In addition, in experiment [7], the outcome was inactive. Besides, the viability (% of control) in [9] stood at 114%. In addition, the viability, percent of control in experiment [10] worked out at 109%.

Take `CCc1cc(-c2n[nH]c(C)c2-c2ccc3c(c2)OCCO3)c(O)cc1O`: the call in [7] was inactive. Also, the Potency in experiment [8] is 3.75 µM (active); in experiment [11] it was 23.5 µM (active). In addition, in experiment [9], the viability (% of control) was 38.2%. In experiment [10], the viability, percent of control was 34.6%.

As for `Cc1ccc(NC(=O)c2ccc(CN3CCN(C)CC3)cc2)cc1Nc1nc(-c2cccnc2)cs1`, the Potency result in experiment [6] and in experiment [11] was “inactive” each time. In experiment [7], the compound was classed as inactive. Besides, the Potency in [8] is 16.8 µM (active). Also, the viability (% of control) in experiment [9] worked out at 8.7%. For the same compound, in experiment [10], the viability, percent of control was determined as 11%.

As to `Cn1cc(-c2ccc3nnc(Sc4ccc5ncccc5c4)n3n2)cn1`, the Potency entry in experiment [6], in [8] and in experiment [11] was “inactive” in each case. Moreover, in experiment [9], the viability (% of control) is 74.4%. In addition, the viability, percent of control in [10] worked out at 119%.

For the compound `CCN(CC)CCCCNc1nc2cc(Cl)c(Cl)cc2nc1-c1ccc(-c2cccs2)s1`, the compound was classed as inactive in experiment [7]. The Potency in experiment [8] was 11.9 µM (active). In addition, the viability (% of control) in experiment [9] was determined as 1.61%. In addition, in experiment [10], the viability, percent of control was 1.92%. Also, in experiment [11], the Potency entry is “inactive”.

Consider `O=C(Nc1ccc(OC(F)(F)F)cc1)c1sccc1NCc1ccnc2ccccc12`, for which, in [6], the Potency is 33.2 µM (active). The compound was called inactive in [7]. The viability (% of control) in [9] was determined as 9.29%. The viability, percent of control in experiment [10] came out at 26%. In addition, the Potency result in experiment [11] was “inactive”.

`O=C(Nc1cccc(Cl)c1)Nc1ncc(CCNc2ncnc3ccsc23)s1`: the compound was classed as inactive in [7]. Also, the Potency in experiment [8] is 23.7 µM (active). Also, in experiment [9], the viability (% of control) was 1.73%. Moreover, in experiment [10], the viability, percent of control came out at 2.32%. In addition, the Potency entry in [11] is “inactive”.

In the case of `CN(C)CCN(C)C(=O)c1ccc(NC(=O)Nc2ccc(-c3nc(N4CCOCC4)c4ccn(CC(F)(F)F)c4n3)cc2)cc1`, in experiment [6], the Potency was 4.18 µM (active). In addition, in experiment [7], the result was inactive. The viability (% of control) in experiment [9] came to 0.807%. In addition, the viability, percent of control in [10] is 1.25%.

Consider `OCCn1cc(-c2ccc3c(c2)CCC3=NO)c(-c2ccncc2)n1`, for which the Potency entry in experiment [6], in [8] and in experiment [11] was “inactive” each time. Also, in experiment [7], the call was inactive. Moreover, the viability (% of control) in experiment [9] came out at 80.7%. In experiment [10], the viability, percent of control was found to be 133%.

For the compound `NC(=O)c1ccc(N(C(N)=O)c2c(F)cccc2F)nc1-c1ccc(F)cc1F`, the Potency result in experiment [6], in experiment [8] and in [11] was “inactive” each time. For the same compound, the result in experiment [7] was inactive. For the same compound, in experiment [9], the viability (% of control) came to 81.2%. Moreover, in [10], the viability, percent of control came out at 110%.

Values taken from PubChem BioAssay (NCATS).
